Measured values published in PubChem BioAssay AID1259313 (Sanford-Burnham Center for Chemical Genomics, 2017).
The whole screen tested about 340,000 compounds, of which about 8,500 (2.5%) were called active. Shown is part of a subset that was picked to be rich in actives. A number with no mark means an inactive call.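 Rule for the calls: active = melting temperature shift of at least 10% of the positive control shift, at one fixed dose; inactive = the rest.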

Tested on: Glutamate receptor ionotropic, NMDA 3A (GRIN3A) ligand-binding domain
Experiment: NR3A LBD thermal stabilization by compounds – biophysical, differential scanning fluorimetry, uHTS, primary screen (AID 1259313)
Conditions: at 25 µM, hits give high values, 0% = protein alone, 100% = glycine-bound protein

Row | SMILES | Tm shift relative to glycine control
1 | Cc1ccc(C)c(OCc2cc(C(=O)N3CCN(c4cnccn4)CC3)no2)c1 | 4%
2 | O=C(CSc1ncn[nH]1)Nc1nc(-c2cccc([N+](=O)[O-])c2)cs1 | -2.42%
3 | OC(CNCc1ccc(Cl)c(Cl)c1)c1ccccc1 (stereo unspecified) | 2.04%
4 | Cc1ccc2oc(=O)c3cnn(CC(=O)N4CCN(c5ccccn5)CC4)c3c2c1 | 0.6%
5 | O=C(CSc1nc2ccc([N+](=O)[O-])cc2[nH]1)c1ccc(Cl)cc1 | 18.5% (active)
6 | O=C(CO/N=C/c1ccc(OC(F)F)cc1)NCc1ccc(F)cc1 | -0.25%
7 | Cc1oc(-c2ccccc2Cl)[n+]([O-])c1C | 0.65%
8 | O=C(CSc1ccc(-c2ccc(-n3cccn3)cc2)nn1)Nc1ccc([N+](=O)[O-])cc1 | 21.1% (active)
9 | CS/C(=C\[N+](=O)[O-])Nc1ccc(C)cc1 | -1.04%
10 | COc1ccc(N(CC(=O)NC2CCCCCCC2)S(=O)(=O)c2c(C)nn(C)c2C)cc1 | -1.2%
11 | CCOc1ccccc1-c1cc(C(=O)N/N=C(\C)c2cccnc2)c2ccccc2n1 | -0.86%
12 | CN(c1ccccc1)S(=O)(=O)c1cc(C(=O)Nc2nc3ccccc3[nH]2)ccc1Cl | -0.62%
13 | COCCNC(=O)Cn1cc(C(=O)c2cccs2)c2ccccc21 | 4.81%
14 | O=C(Nc1cccc(S(=O)(=O)N2CCCC2)c1)c1cncc(Br)c1 | -1.22%
15 | CCN([C@H](CO)C(C)C)S(=O)(=O)c1ccccc1Br | -1.23%
16 | COc1ccc([N+](=O)[O-])cc1N(CC(O)CN(CC(C)C)CC(C)C)S(=O)(=O)c1ccc(C)cc1 (stereo unspecified) | -2.17%
17 | CCOC(=O)c1c(-c2ccccc2)oc2ccc(OCC(=O)NN)cc12 | 0.51%
18 | CC12CCC(C(=O)N(c3cccc(Cl)c3)C1=O)C2(C)C (stereo unspecified) | 18.6% (active)
19 | CC(=O)C(CC(=O)N1CCCC1)C(=O)Nc1ccc(Cl)cc1 (stereo unspecified) | -1.13%
20 | Cc1cc2c(cc1C)[n+](C)cn2CC(O)COCC1CC=CCC1 (stereo unspecified) | 11.6% (active)
21 | CCCC(=O)Nc1ccc(C(=O)N/N=C/c2ccc[nH]2)cc1 | 0.18%
22 | NC(=O)Cc1ccc2sc(-c3ccccc3)nc2c1 | -2.6%
23 | O=P(O)(CP(=O)(c1ccccc1)c1ccccc1)c1ccccc1O | -4.72%

Row | SMILES | Tm shift relative to glycine control
24 | CC(C)N1CCC(N2CCN(Cc3cccnc3)CC2CCO)CC1 (stereo unspecified) | -1.29%
25 | Cc1ccc(Nc2nnc(SCC(=O)c3cc4ccccc4o3)s2)cc1C | 11.5% (active)
26 | O=C1CCCC2=C1C(c1ccccc1)n1c(s/c(=C/c3cccc(F)c3)c1=O)=N2 (stereo unspecified) | 2.84%
27 | Cc1cccc(/C=N/NC(=O)CNc2cccc3ccccc23)n1 | 4.98%
28 | O=C(O)c1cccc(S(=O)(=O)N2CC=C(c3ccccc3)CC2)c1 | 1.73%
29 | C=CCn1c(=NC(=O)c2cccs2)sc2cc(NC(C)=O)ccc21 | 2.65%
30 | O=C(Nc1ccc(Cl)cn1)c1ccc2c(c1)OCCO2 | -0.17%
31 | O=C(Nc1ccccc1)c1cc2ccccc2[nH]1 | 20.5% (active)
32 | CC(C)(C)n1ncc2c(=O)n(Cc3c(Cl)cccc3Br)cnc21 | -3.98%
33 | O=C(NCCC1CCCCN1S(=O)(=O)c1cccs1)C(=O)Nc1ccc(F)cc1F (stereo unspecified) | 1.11%
34 | Cc1ccc(C(=O)COC(=O)CCN2C(=O)C3C4CC(C(Br)C4Br)C3C2=O)cc1 (stereo unspecified) | 18% (active)
35 | Cc1cc(C)c(C)c(S(=O)(=O)N2CCN(C(=O)c3ccc4c(=O)n5c(nc4c3)CCC5)CC2)c1C | -1.83%
36 | C#CCOCCOCCOCCNc1nc(N2CCN(C(=O)Cn3cc(CCCCN)nn3)CC2)nc(N2CCN(C(=O)[C@H](CCCCN)n3cc(CCC(=O)O)nn3)CC2)n1 | 1.78%
37 | CCOc1ccccc1-c1cc(C(=O)N2CCOCC2)c2ccccc2n1 | 12.6% (active)
38 | CC1(c2ccccc2)NC(=O)N(CC(=O)Nc2cc(Cl)ccc2N2CCOCC2)C1=O (stereo unspecified) | 0.96%
39 | CC[C@]12c3[nH]c4ccc(OC)cc4c3CCN1C(=O)C(CC(=O)NCCN1CCOCC1)C[C@@H]2C(=O)N1CCN(C(=O)C2CC2)CC1 (stereo partly specified) | -2.01%
40 | O=C(Oc1ccc(-c2nnco2)cc1)c1ccc(F)c(S(=O)(=O)N2CCOCC2)c1 | 0.78%
41 | O=C(NCc1ccccc1)C(c1ccccc1)N(C(=O)c1csnn1)c1ccc(F)cc1 (stereo unspecified) | -0.6%
42 | C/C(=N\Nc1ccccc1)c1cccs1 | 1.45%
43 | CC/C(=N/Nc1ccccc1)c1cnnc(SC)n1 | 1.52%
44 | O=C(N/N=C/c1c(Cl)[nH]c2ccccc12)c1sc2ccccc2c1Cl | 28.2% (active)
45 | Cn1cc(/C=C/C(=O)N2CCCC(C(=O)c3ccc(C(F)(F)F)cc3)C2)cn1 (stereo unspecified) | 1.32%
46 | Cc1ccc(S(=O)(=O)N2CCN=C2SCc2c(F)cccc2Cl)cc1 | 0.68%
